Source: PubChem BioAssay
ssDAF-12 act: S. stercoralis DAF-12 activation, primary screen; HEK293 ssDAF-12/GRIP1 lit1-tk-luc reporter, luminescence; % of 3 µM dafachronic acid response; activation, % at 6.8 µM; 370,000 compounds, 1% hits; AID 652126;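 active = activation above the mean over all tested compounds plus 3 SD, cut at about 0.9% in these data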;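 note: 0% = DMSO-only wells and 100% = 3 µM delta7-dafachronic acid wells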
DAX1 inh-1: inhibitors of DAX1 repression of SF-1 activated StAR promoter. HEK293T StAR-luciferase reporter, SF-1/DAX-1 repression relief. inhibition, % at 6.8 µM. 370,000 compounds, 1.1% hits. AID 652010;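 active = inhibition above the mean over all tested compounds plus 3 SD, cut at about 3.6% in these data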;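 note: 0% = DAX-1 cells with DMSO and 100% = cells lacking DAX-1 with DMSO; higher inhibition means more luminescence from relief of DAX-1 repression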
hgDAF12 agonist: hgDAF-12 agonism, primary luciferase screen; HEK293 GAL4-hgDAF12 UAS-luciferase reporter, agonist luminescence; normalized to butyrate control; activation, % at 6.8 µM; 370,000 compounds, 1.8% hits;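 active = activation above a cutoff set at the mean of all screened compounds plus 3 SD, cut at about 10% in these data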;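 note: 0% = DMSO wells and 100% = sodium butyrate wells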
FXN GAA850 act: activators of GAA850 frataxin (FXN) promoter; activation, % at 6 µM; AID 540364; 360,000 compounds, 0.56% hits; HEK293 lucGAA850 FXN promoter luciferase reporter, 24 h; percent of 10 µM SAHA response;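 active = activation above the average of all compounds screened plus 3 SD, cutoff fixed separately per campaign, cut at about 7.5% in these data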;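 note: 0% = DMSO wells and 100% = 10 µM SAHA wells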
hcDAF-12 act: H. contortus DAF-12 activation, primary screen. HEK293 hcDAF-12 lit1-tk-luc reporter, luminescence; 0% DMSO, 100% Δ7-dafachronic acid. activation, % at 6.8 µM. 370,000 compounds, 1.4% hits. AID 652067;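 active = activation above the mean of all tested compounds plus 3 SD, cut at about 5.5% in these data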;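 note: 100% = response to 3 µM Δ7-dafachronic acid high control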
DAX1 inh-2: NR0B1 (DAX1) inhibition. HEK293 Gal4-DAX1 luciferase reporter, luminescence. P51843. 340,000 compounds, 0.99% hits. AID 504766. inhibition, % at 6.75 µM;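 active = inhibition above the mean over all tested compounds plus 3 SD, cut at about 4.2% in these data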;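 note: 0% = DAX1-transfected cells with DMSO and 100% = empty-vector control cells with DMSO; inhibition shows as a rise in luminescence from relieved DAX1 repression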
hgDAF12 ag: hgDAF-12 agonism, confirmation assay; shares compounds with hgDAF12 agonist; HEK293 GAL4-hgDAF12 luciferase reporter, agonist mode; percent of butyrate response; activation, % at 6.8 µM; 3,300 compounds, 80% hits; AID 743050;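 active = mean activation over triplicate wells above the hit cutoff derived from the earlier primary screen, cut at about 11% in these data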;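 note: 0% = DMSO low control and 100% = 2 mM sodium butyrate high control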
LXRb DAF12 ctr: activates human LXR-beta, counter-screen for DAF-12 agonists; shares compounds with hgDAF12 agonist; HEK293 Gal4-LXR luciferase reporter, 24 h; 3,300 tested, under 10 active; activation, % at 6.8 µM;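 active = mean activation of the triplicate above a set limit carried over from the primary screen, none filed active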
Target sequence (P55055 whole entry, looked up, the tested form may be a part): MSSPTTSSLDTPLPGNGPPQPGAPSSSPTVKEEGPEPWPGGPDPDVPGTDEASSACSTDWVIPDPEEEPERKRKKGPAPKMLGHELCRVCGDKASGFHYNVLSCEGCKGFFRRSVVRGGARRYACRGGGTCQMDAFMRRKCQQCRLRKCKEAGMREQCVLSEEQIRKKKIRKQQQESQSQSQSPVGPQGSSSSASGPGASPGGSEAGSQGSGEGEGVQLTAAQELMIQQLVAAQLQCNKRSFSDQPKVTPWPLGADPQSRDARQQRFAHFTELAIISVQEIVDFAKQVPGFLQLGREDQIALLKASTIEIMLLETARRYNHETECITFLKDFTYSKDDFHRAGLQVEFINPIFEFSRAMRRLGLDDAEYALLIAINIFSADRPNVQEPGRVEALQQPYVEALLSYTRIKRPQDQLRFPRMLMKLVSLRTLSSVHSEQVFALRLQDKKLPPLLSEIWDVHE
An asterisk follows results filed as active; . = no result given. Most compounds without a hit are left out; they make up all but 4.5% or so of the library.

SMILES | ssDAF-12 act | DAX1 inh-1 | hgDAF12 agonist | FXN GAA850 act | hcDAF-12 act | DAX1 inh-2 | hgDAF12 ag | LXRb DAF12 ctr
Cc1ccnc(NC(=O)/C=C/c2cccs2)c1 | 0 | 3 | 16* | -3 | 5.6* | 1 | 19* | 1
O=C(c1cc2ccccc2oc1=O)N(Cc1cccc(Br)c1)C1CCS(=O)(=O)C1 (stereo not given) | -1 | 0 | -1 | 3 | 0 | 1 | . | .
CC1=C/C(=N\NC(=O)c2ccccc2)CC1 | 0 | 2 | 14* | 4 | 3 | 0 | 1 | 0
Cc1ccc(C(C)(C)NC(=O)C2CCC(=O)N(C3CCCCCC3)C2)cc1 (stereo not given) | 0 | 3 | 13* | 0 | 6.0* | 1 | 14* | 0
COc1ccc(-c2csc(N=C(N)N)n2)cc1 | -1 | 2 | 16* | 6 | 2 | 1 | 11* | 0
COC(=O)c1ccc(CSc2nnc(C)s2)cc1 | 0 | 1 | 6 | 5 | 1 | 0 | . | .
COc1ccccc1OCC(=O)Nc1nc(C)c(C)s1 | 0 | 1 | 14* | 5 | 2 | 2 | 12* | 1
Cc1ccccc1S(=O)(=O)Nc1nc2ccccc2nc1Cl | -1 | 1 | 1 | -1 | 0 | 0 | . | .
COC(=O)[C@]12C[C@H](CC(=O)NCc3cccc(C(F)(F)F)c3)C(=O)N(Cc3cccc4ccccc34)C1=C[C@H](C(C)C)O[C@@H]2C1CC1 | -1 | 0 | 1 | . | 0 | . | . | .
Clc1ccc2nc(N3CCCCC3)[nH]c2c1 | 0 | 4.5* | 20* | 0 | 5.7* | 1 | 17* | 1
C/C(=C\c1ccccc1)C(=O)NCCc1ccccc1 | 0 | 3 | 19* | 3 | 4 | 1 | 16* | 0
CC(=O)Nc1nc2ccc(NC(=O)c3ccco3)cc2s1 | -1 | 1 | 4 | 4 | 1 | 0 | . | .
CC(COc1cccc(Br)c1)CN1CCC(C(O)(c2ccccc2)c2ccccc2)CC1 (stereo not given) | -2 | -2 | -2 | . | -2 | . | . | .
Cc1csc2ncc(C(=O)NCCC(c3ccccc3)c3ccccc3)c(=O)n12 | -1 | 0 | -2 | 0 | -2 | 0 | . | .
Cc1ccc(C(=O)Cc2nc3ccccc3[nH]2)cc1 | 0 | 1 | 6 | 4 | 2 | 0 | . | .
CC(=O)Nc1ccc(-c2csc(NCc3ccco3)n2)cc1 | -1 | 1 | 15* | 3 | 2 | 1 | 12* | 0
CCOc1ccc(-c2n[nH]c(C(=O)NN)c2C)cc1 | -1 | 1 | 16* | 3 | 3 | 3 | 2 | 0
CCCCNC(=O)C1CCCN1C(=O)NCc1ccccc1OC (stereo not given) | -1 | 1 | 0 | . | -1 | . | . | .
Cc1ccc(C(=O)c2coc3ccc(O)c(Cl)c23)cc1 | 0 | 3 | 17* | 2 | 4 | 6.5* | 13* | 0
C[C@@H]1CN([C@@H](C)CO)C(=O)CCCn2nncc2CO[C@H]1CN(C)Cc1cccnc1 | 0 | 0 | 2 | -1 | -1 | 4 | . | .
O=C(Nc1ccc(NC(=O)C2CC2)cn1)c1ccccc1 | 0 | 3 | 16* | -1 | 5 | 0 | 13* | 1
O=C(c1cc(-c2ccc(Br)cc2)on1)N1CCCCCC1 | 0 | 1 | 4 | 3 | 2 | 2 | . | .
Cc1cc(C)cc(C(=O)NCCCc2ccccc2)c1 | -2 | 0 | -3 | 1 | -3 | 1 | . | .
COC(=O)c1cc(-c2cc(Cl)ccc2OC)c(=O)n2c1CCC2 | -1 | 0 | -4 | . | -3 | . | . | .
Cc1cc(C)n(-c2nc3ccccc3s2)n1 | -1 | 0 | 6 | 3 | -1 | 0 | . | .
SMILES | ssDAF-12 act | DAX1 inh-1 | hgDAF12 agonist | FXN GAA850 act | hcDAF-12 act | DAX1 inh-2 | hgDAF12 ag | LXRb DAF12 ctr
O=C1C=C[C@H]2CC[C@@H](O)[C@@H]1[C@@H]2Sc1ccccc1 | -1 | -1 | -4 | . | -2 | . | . | .
CC(=O)Nc1ccc2c(c1)C(=O)c1ccccc1C2=O | 0 | 2 | 14* | 6 | 6.5* | 2 | 18* | 1
O=C(Cc1ccccc1F)N1CCC(n2nnc3ncccc32)CC1 | -1 | -1 | 2 | . | -1 | . | . | .
Cc1ccc(-n2c(SCC(=O)Nc3cc(C)on3)nc3c([nH]c4ccccc43)c2=O)cc1 | -1 | 0 | 4 | 3 | 3 | 0 | . | .
CCOC(=O)c1sc(NC(=S)NC(=O)c2ccccc2)nc1C | 0 | 3 | 16* | 7 | 5.9* | 2 | 12* | 0
Cc1ccc(C(=O)N2CCc3ccccc32)o1 | 2.1* | 3.8* | 15* | 3 | 5 | 1 | 16* | 1
O=C(/C=C/c1ccc(Br)cc1)NC(=O)c1ccccc1O | 0 | 3 | 13* | 3 | 5 | 0 | 12* | 1
O=C(Nc1ccc(N2CCCCC2)cc1)c1ccc(F)cc1F | 0 | 3.6* | 13* | 3 | 5.7* | 2 | 17* | 1
Cc1ccc(NC(=O)c2ccc3ncsc3c2)cc1S(=O)(=O)N(C)C | 0 | 3 | 20* | . | 4 | . | 14* | 1
CCOC(=O)c1ccccc1NC(=S)N1CCN(C(=O)c2ccco2)CC1 | -1 | 0 | 0 | 1 | -1 | 0 | . | .
Cc1ccc(N2C(=O)c3ccc(N)cc3C2=O)cc1 | 1 | 2 | 16* | 4 | 4 | 0 | 16* | 1
Cc1ccc(C(=O)NC2CCN(CC(=O)NCc3cccs3)CC2)cc1 | -1 | 2 | -1 | -3 | 0 | 1 | . | .
O=C(Nc1nc2c(s1)C(=O)CCC2)c1ccccc1 | 0 | 3 | 16* | 0 | 5 | 0 | 17* | 1
O=C(Cn1nnc(-c2ccncc2)n1)Nc1ccc(F)cc1F | -1 | -2 | -2 | . | -2 | . | . | .
Cc1ccccc1C1c2[nH]c3ccccc3c2CCN1C(=O)c1ccc(=O)n(C)n1 (stereo not given) | -1 | 0 | 8 | -1 | 6 | 3 | . | .
Cc1ccc(O)c(C2=NNC(c3ccc(Cl)cc3)C2)c1 (stereo not given) | 1 | 3 | 15* | 4 | 5.7* | 2 | 13* | 1
CCOc1ccc2oc(C(=O)Nc3ccc(C)cn3)c(C)c2c1 | 0 | 1 | 7 | 2 | 4 | 1 | . | .
CN(C)c1ccc(/C=N/OC(=O)Nc2ccccc2)cc1 | 0 | 2 | 14* | 1 | 5.8* | 1 | 18* | 1
CCC1(c2ccc(F)cc2)NC(=O)N(CC(=O)Nc2ccc3c(c2)OCCO3)C1=O (stereo not given) | -1 | 4 | -1 | 0 | 2 | 0 | . | .
